In assay [1] the target is T1, Mitogen-activated protein kinase kinase kinase 7 (Homo sapiens) (UniProt O43318).
T1 sequence (whole entry): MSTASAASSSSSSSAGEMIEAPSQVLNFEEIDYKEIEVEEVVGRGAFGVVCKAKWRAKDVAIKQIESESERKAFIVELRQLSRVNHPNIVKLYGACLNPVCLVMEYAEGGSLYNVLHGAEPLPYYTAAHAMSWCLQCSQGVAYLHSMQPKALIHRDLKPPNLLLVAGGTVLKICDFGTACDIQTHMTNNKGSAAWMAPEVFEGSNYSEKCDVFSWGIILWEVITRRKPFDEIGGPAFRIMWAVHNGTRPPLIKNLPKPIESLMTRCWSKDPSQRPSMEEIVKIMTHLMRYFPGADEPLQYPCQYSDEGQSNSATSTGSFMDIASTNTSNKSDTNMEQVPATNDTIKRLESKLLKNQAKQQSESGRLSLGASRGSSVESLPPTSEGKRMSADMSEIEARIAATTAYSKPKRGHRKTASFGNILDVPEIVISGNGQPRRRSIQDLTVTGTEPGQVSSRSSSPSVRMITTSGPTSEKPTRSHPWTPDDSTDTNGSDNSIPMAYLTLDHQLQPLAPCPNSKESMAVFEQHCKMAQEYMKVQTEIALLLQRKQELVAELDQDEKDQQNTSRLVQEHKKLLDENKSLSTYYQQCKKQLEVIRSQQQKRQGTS
As to conditions: at 1 µM.

The target of assay [2] is T1, Mitogen-activated protein kinase kinase kinase 7 (Homo sapiens). The note with it: at 10 µM.
Assay [3] concerns the target T2, Serine/threonine-protein kinase TAO1 (Homo sapiens) (UniProt Q7L7X3).
T2 sequence (whole entry): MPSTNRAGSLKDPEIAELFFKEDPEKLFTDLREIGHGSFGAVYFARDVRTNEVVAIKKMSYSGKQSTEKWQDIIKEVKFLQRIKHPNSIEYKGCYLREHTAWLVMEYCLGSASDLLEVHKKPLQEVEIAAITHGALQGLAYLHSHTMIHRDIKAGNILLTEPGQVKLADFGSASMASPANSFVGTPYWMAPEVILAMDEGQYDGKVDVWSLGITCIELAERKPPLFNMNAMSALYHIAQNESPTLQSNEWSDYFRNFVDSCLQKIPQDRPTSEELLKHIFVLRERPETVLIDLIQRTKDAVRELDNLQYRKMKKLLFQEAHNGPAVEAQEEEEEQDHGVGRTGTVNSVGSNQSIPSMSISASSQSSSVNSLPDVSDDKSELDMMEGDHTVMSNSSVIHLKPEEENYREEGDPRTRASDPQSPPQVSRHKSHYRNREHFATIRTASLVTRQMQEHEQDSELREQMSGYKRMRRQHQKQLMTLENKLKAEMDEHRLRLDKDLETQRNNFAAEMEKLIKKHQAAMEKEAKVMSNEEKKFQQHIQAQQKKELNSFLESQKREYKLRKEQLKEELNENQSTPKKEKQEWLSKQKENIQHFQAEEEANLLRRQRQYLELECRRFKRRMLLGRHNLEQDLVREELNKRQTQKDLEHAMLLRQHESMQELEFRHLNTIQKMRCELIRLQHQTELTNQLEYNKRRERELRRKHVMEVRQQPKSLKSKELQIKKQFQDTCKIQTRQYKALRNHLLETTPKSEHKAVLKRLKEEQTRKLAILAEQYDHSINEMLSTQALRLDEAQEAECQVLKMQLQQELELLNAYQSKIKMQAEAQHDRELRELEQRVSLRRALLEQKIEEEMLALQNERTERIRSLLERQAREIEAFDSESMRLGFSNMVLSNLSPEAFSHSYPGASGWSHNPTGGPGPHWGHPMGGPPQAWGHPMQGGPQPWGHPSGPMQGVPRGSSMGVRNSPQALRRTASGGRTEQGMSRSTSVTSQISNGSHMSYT
The note with it: at 10 µM.

Assay [4] deals with T3, Serine/threonine-protein kinase TAO2 (Homo sapiens) (UniProt Q9UL54).
T3 sequence (whole entry): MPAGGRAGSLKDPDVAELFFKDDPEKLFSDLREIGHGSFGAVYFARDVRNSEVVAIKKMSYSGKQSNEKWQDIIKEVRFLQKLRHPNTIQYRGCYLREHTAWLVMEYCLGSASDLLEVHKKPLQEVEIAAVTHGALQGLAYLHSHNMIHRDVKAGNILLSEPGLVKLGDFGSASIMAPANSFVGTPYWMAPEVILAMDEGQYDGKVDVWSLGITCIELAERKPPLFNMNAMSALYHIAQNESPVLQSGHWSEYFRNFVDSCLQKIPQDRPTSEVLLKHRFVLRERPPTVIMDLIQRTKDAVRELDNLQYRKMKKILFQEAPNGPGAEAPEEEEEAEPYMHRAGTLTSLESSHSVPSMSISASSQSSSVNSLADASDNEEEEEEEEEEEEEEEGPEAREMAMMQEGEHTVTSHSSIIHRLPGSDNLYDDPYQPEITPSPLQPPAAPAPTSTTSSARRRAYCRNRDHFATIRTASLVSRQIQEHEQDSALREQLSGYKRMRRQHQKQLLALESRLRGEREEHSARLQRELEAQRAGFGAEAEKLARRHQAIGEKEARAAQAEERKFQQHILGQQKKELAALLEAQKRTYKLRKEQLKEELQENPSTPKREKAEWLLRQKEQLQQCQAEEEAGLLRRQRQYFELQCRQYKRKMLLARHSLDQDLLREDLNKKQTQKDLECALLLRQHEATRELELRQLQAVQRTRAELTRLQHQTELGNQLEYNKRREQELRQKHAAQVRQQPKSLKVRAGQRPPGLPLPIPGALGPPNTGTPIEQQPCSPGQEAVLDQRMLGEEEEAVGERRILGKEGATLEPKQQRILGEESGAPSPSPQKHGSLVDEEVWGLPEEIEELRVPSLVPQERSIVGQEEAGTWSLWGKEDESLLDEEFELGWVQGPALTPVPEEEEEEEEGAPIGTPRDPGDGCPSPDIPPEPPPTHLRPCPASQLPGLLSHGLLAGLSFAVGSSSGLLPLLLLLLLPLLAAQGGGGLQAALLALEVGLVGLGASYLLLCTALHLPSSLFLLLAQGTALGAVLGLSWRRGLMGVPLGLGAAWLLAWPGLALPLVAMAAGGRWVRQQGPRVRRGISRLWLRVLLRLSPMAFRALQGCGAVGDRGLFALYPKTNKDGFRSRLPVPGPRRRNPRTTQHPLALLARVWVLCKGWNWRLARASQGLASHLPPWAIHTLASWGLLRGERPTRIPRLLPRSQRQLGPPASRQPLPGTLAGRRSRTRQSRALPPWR
As to conditions: at 1 µM.

Assay [5] deals with T3, Serine/threonine-protein kinase TAO2 (Homo sapiens). The note with it: at 10 µM.
The target in assay [6] is T4, Serine/threonine-protein kinase TBK1 (Homo sapiens) (UniProt Q9UHD2).
T4 sequence (whole entry): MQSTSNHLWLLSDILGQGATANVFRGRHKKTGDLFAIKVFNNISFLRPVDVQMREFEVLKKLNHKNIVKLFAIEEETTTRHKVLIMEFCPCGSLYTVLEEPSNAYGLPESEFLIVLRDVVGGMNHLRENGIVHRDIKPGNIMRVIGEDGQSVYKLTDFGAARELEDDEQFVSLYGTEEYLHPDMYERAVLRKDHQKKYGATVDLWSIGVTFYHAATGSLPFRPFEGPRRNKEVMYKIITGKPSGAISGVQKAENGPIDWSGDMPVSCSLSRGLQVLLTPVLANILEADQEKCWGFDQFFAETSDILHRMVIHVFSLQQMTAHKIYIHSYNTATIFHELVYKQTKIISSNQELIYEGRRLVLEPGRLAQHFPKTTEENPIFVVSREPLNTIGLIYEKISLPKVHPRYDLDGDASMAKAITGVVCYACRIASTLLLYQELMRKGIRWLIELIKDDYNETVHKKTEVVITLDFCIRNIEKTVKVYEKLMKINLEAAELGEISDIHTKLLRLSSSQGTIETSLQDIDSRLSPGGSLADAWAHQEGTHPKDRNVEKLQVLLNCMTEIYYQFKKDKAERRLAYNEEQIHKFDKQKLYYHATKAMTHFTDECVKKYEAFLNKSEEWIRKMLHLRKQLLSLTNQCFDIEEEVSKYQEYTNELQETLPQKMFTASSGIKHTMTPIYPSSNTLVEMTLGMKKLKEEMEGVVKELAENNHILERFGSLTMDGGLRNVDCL
The note with it: at 1 µM.

In assay [7] the target is T4, Serine/threonine-protein kinase TBK1 (Homo sapiens). As to conditions: at 10 µM.
Assay [8] deals with T5, TGF-beta receptor type-1 (Homo sapiens) (UniProt P36897).
T5 sequence (whole entry): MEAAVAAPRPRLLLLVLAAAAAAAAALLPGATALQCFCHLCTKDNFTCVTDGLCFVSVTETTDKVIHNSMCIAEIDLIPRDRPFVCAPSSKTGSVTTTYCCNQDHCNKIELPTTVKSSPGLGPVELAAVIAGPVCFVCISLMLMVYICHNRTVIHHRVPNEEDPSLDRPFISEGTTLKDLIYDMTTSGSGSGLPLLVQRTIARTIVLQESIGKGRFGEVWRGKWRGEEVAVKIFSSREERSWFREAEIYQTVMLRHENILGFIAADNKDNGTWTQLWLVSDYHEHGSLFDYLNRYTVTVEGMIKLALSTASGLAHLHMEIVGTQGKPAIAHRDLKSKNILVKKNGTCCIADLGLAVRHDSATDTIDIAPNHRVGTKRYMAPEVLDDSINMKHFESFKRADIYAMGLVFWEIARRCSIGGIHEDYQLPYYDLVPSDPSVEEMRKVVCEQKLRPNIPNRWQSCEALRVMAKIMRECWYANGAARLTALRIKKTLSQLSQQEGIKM
As to conditions: at 1 µM.

In assay [9] the target is T5, TGF-beta receptor type-1 (Homo sapiens). The note with it: at 10 µM.
Assay [10] has as its target T6, Inhibitor of nuclear factor kappa-B kinase subunit alpha (Homo sapiens) (UniProt O15111).
T6 sequence (whole entry): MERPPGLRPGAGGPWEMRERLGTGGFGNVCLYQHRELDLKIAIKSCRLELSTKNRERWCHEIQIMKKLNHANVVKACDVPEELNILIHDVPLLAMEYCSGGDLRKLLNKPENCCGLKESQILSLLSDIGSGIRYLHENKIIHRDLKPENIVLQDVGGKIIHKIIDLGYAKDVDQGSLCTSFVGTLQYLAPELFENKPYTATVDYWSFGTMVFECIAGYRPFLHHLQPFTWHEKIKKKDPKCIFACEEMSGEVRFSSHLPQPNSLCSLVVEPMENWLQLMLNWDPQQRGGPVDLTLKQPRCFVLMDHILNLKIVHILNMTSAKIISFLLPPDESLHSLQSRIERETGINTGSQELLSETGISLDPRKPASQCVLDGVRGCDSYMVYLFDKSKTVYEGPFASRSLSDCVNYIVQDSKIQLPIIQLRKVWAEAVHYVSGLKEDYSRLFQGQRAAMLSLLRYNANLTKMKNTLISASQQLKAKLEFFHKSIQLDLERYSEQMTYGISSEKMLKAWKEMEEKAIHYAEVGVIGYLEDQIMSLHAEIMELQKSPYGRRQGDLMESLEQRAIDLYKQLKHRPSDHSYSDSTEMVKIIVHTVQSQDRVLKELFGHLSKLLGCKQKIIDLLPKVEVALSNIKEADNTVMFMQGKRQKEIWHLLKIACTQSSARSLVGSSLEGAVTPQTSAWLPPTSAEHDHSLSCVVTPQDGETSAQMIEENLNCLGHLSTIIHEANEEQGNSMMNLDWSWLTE
The note with it: at 1 µM.

Assay [11] addresses T6, Inhibitor of nuclear factor kappa-B kinase subunit alpha (Homo sapiens). The note with it: at 10 µM.
Assay [12] concerns the target T7, Inhibitor of nuclear factor kappa-B kinase subunit beta (Homo sapiens) (UniProt O14920).
T7 sequence (whole entry): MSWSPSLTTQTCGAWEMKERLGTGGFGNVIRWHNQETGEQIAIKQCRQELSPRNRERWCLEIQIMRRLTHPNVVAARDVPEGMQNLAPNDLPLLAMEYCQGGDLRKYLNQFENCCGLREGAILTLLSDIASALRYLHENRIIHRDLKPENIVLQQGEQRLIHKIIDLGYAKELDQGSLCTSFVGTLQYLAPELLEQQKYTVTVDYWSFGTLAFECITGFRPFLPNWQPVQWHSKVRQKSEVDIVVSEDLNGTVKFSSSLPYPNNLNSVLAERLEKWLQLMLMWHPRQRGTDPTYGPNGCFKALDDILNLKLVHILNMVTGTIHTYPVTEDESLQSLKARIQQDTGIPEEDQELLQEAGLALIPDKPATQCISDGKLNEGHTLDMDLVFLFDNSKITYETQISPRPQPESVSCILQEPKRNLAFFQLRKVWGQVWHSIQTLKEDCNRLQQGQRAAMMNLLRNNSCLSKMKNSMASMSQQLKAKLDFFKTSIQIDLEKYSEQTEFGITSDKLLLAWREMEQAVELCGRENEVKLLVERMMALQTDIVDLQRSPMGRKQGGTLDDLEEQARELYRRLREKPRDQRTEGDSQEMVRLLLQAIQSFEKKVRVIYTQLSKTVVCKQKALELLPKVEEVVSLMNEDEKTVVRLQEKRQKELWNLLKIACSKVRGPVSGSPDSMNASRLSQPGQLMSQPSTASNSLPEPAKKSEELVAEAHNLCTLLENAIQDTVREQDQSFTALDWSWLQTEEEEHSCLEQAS
The note with it: at 1 µM.

Assay [13] addresses T7, Inhibitor of nuclear factor kappa-B kinase subunit beta (Homo sapiens). As to conditions: at 10 µM.

Regarding `Nc1n[nH]c2nc3ccccc3nc12`, the residual activity in [1] turned out to be 91%; in assay [2], 74%; in [3] it was 75%; in [4], 93%; in assay [5] it was 85%; in assay [6], 78%. The residual activity was determined as 63% in assay [7]; 91% in [8]; 82% in assay [9]; 93% in assay [10]; 69% in assay [11]; 122% in assay [12]. The residual activity in assay [13] worked out at 90%.

On to `CC(C)N(CCC(=O)c1ccc2ccccc2c1)Cc1ccccc1`, for which the residual activity in [1] came to 87%; in [2], 86%; in assay [4], 100%; in assay [5] it was 88%; in assay [6], 52%; in assay [7], 51%. The residual activity in assay [8] came out at 76%; in [9], 74%.
